From PubChem
GLP1R ag = activates the human GLP-1 receptor | HEK293 GLP-1R CRE-luciferase, luminescence, 4-6 h; cells express a hypersensitive GLP-1R form | P43220 | actives 0.007% (n = 380,000) | Potency, µM (top dose mostly 45.6 µM), for the others: at the top dose activation, hits mostly activators | AID 624172; further: % of control where 0% means no effect
Target sequence (P43220 whole entry, looked up): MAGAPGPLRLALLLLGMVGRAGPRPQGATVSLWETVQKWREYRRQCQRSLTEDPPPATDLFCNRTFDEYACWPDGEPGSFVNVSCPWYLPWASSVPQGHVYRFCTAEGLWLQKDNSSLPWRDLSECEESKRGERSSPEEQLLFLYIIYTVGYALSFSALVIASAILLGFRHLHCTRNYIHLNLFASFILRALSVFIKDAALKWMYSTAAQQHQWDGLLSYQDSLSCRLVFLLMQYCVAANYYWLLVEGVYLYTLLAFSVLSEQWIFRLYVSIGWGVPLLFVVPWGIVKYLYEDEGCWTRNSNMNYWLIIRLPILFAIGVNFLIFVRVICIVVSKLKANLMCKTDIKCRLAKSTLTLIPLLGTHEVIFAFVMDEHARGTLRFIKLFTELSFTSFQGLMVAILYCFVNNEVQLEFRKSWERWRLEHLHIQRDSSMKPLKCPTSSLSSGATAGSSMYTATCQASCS
HEK293 tox = cytotoxicity in counter-screen for GLP-1R inverse agonists | HEK293 cAMP-luciferase reporter cells, luminescence, 24 h | Potency, µM (highest dose often 38.3 µM), for inactives: at the top dose activity change, negative = inhibition, hits mostly inhibitors | actives 0.13% (n = 410,000) | AID 624418;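 further: loss of luciferase light is scored as toxicity; on the % scale 0 is the no-effect control and ±100 the full control effect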
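Compound-treated cells are incubated 24 hr at 37 deg C under 5% CO2 after a 12 hour attachment period, then luciferase detection reagent is added and luminescence is measured following 12 min at room temperature; lowered signal indicates toxicity.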
GLP1R inv ag = acts as inverse agonist at human GLP-1 receptor; P43220; HEK293 GLP-1R CRE-luciferase, luminescence, 24 h; GLP-1R form is constitutively active; Potency, µM (titrated, usually from 38.3 µM), without a hit: at the highest dose activity change, negative = inhibition, actives largely listed as inhibitors; actives 1.6% (n = 410,000); further: on the % scale 0 is the no-effect control and ±100 the full control effect; nearly all actives have a fitted effect of over 55% in size
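Inverse agonism was detected as reduced cAMP-driven luciferase luminescence after 24 h compound treatment. The cells were HEK293 clones expressing constitutively active human GLP-1R with the reporter. Reporter-only and GPR119 cell lines served as counterscreen controls.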
Active calls of the source: *; [ ] = another dose, or the depositor's remark. Shown are actives, neighbours in structure and some others; about 1.7% of the full set was active somewhere. The call rests on the fitted dose curve; in most records, active means well fitted curve in the direction sought with a large enough effect; inconclusive means small, poorly fitted or top-dose-only effect, or another doubt; inactive means no such curve, though single readings can be large; an effect the other way counts as inactive or inconclusive. Potency means the concentration at half of the fitted maximal effect.

What do the screens show for `COc1ccc(NC2=NC(=S)N(c3ccccc3C)C23CCCCC3)cc1`?
GLP1R ag: -7%; HEK293 tox: -20%; GLP1R inv ag: 7.9µM*

Results for COc1cccc(NC(=S)N2CCN(C/C=C/c3ccccc3)CC2)c1 ?
GLP1R ag: 5%; HEK293 tox: -23%; GLP1R inv ag: 5.6µM*

How did COc1ccc(CN2C(=O)C(CC(=O)NCCCCc3ccccc3)CC(C(=O)N(C)C)=C2C)cc1 (stereo not given) do in these assays?
GLP1R ag: 6%; HEK293 tox: -21%; GLP1R inv ag: -10%

Results for Cc1ccc(NC(=O)CSc2nc3ccc(NC(=O)c4ccco4)cc3s2)c(C)c1 ?
HEK293 tox: -18%; GLP1R inv ag: -24%

How did COc1cc(/C=C/c2ccc3c(Br)cc(Br)c(O)c3n2)ccc1O do in these assays?
GLP1R ag: -6%; HEK293 tox: inconclusive; GLP1R inv ag: 7.9µM*

What do the screens show for `COc1ccc2c(c1)c(CC(=O)Nc1ccccc1OC)c(C)n2C(=O)c1ccc(Cl)cc1`?
GLP1R ag: 15%; HEK293 tox: 6%; GLP1R inv ag: 10µM*

How did COc1ccc(C(=O)COC(=O)Cc2n[nH]c(=O)c3ccccc23)c(OC)c1 do in these assays?
GLP1R ag: -1%; HEK293 tox: 0%; GLP1R inv ag: 17%

What do the screens show for `O=c1c2sccc2n(Cc2cc(=O)n3ccccc3n2)c(=O)n1-c1cc(F)ccc1F`?
HEK293 tox: -9%; GLP1R inv ag: 26%

Results for CCOC(=O)c1c(C)oc2ncnc(Nc3cc(C)cc(C)c3)c12 ?
HEK293 tox: 4%; GLP1R inv ag: 5%

Results for O=C1C2C3C=CC(C3)C2C(=O)N1c1ccc(N2CCN(c3ccccn3)CC2)c([N+](=O)[O-])c1 (stereo not given) ?
GLP1R ag: 6%; HEK293 tox: -49%; GLP1R inv ag: 2.8µM*

How did CCOc1cccc(-c2cc(C(=O)N3N=C(C)CC3(O)C(F)F)c3ccccc3n2)c1 (stereo not given) do in these assays?
GLP1R ag: 11%; HEK293 tox: 6%; GLP1R inv ag: 11µM*

Results for CN(c1ccccc1)S(=O)(=O)c1ccc(NC(=O)c2ccc(F)cc2)cc1 ?
GLP1R ag: 15%; HEK293 tox: -13%; GLP1R inv ag: inconclusive

What do the screens show for `CCN(CC)S(=O)(=O)c1cccc(C(=O)Nc2nc3cc4c(cc3s2)OCCO4)c1`?
GLP1R ag: -10%; HEK293 tox: -29%; GLP1R inv ag: 11µM*

Results for CCCCn1c(-c2nonc2N)nc2ccccc21 ?
GLP1R ag: -5%; HEK293 tox: 4%; GLP1R inv ag: -6%

How did COc1ccccc1NC(=O)COC(=O)c1c(NC(C)=O)sc(C)c1C do in these assays?
GLP1R ag: 16%; HEK293 tox: 2%; GLP1R inv ag: 1%

How did Cc1cc(N/N=C/c2ccccc2[N+](=O)[O-])nc(-n2nc(C)cc2C)n1 do in these assays?
GLP1R ag: 4%; HEK293 tox: 4.5µM*; GLP1R inv ag: 2.5µM*

What do the screens show for `CCOC(=O)c1cc(-c2ccccc2)n(-c2cccc(C(=O)Nc3cccc(SC)c3)c2)c1C`?
HEK293 tox: -6%; GLP1R inv ag: 3.5µM*

What do the screens show for `Cc1ccc(C)c(CN2CCC(CNC(=O)Nc3ccc(F)c(Cl)c3)CC2)c1`?
GLP1R ag: 1%; HEK293 tox: inconclusive; GLP1R inv ag: inconclusive

How did CCC(C)Sc1cccc(-c2nc3ccc(C)cn3c2NCc2ccccc2)c1 (stereo not given) do in these assays?
GLP1R ag: 0%; HEK293 tox: -16%; GLP1R inv ag: inconclusive

What do the screens show for `C[C@H]1[C@@H](OC(=O)CCC(=O)O)OC2OC3(C)CC[C@H]4[C@H](C)CC[C@@H]1[C@@]24OO3` (stereo not given in full)?
GLP1R ag: -3%

How did Cc1cc(C)c2c(=O)[nH]c(SCC(=O)c3ccc(C)c(C)c3)nc2n1 do in these assays?
GLP1R ag: 0%; HEK293 tox: -45%; GLP1R inv ag: 32%

What do the screens show for `Cc1cccc(Cc2c(C)nc3nc(SCc4ccccc4F)nn3c2C)c1`?
HEK293 tox: -6%; GLP1R inv ag: -6%

What do the screens show for `CCOc1ncccc1C(=O)OCC(=O)NCc1cccs1`?
GLP1R ag: 12%; HEK293 tox: 0%; GLP1R inv ag: 7%

What do the screens show for `C=CCCN(C1CCCC1)S(=O)(=O)c1ccccc1Br`?
GLP1R ag: 3%; HEK293 tox: 6%; GLP1R inv ag: inconclusive

Results for CCOC(=O)c1ccc(COc2ccc(C(C)C)cc2)o1 ?
GLP1R ag: 6%; HEK293 tox: 2%; GLP1R inv ag: inconclusive

How did Cc1[nH]c2ccccc2c1/C=N/Nc1ccc([N+](=O)[O-])cc1 do in these assays?
GLP1R ag: 4%; HEK293 tox: inconclusive; GLP1R inv ag: 2.8µM*

Results for COc1ccc(C(=O)NCCC2=CCCCC2)cc1 ?
GLP1R ag: -3%; HEK293 tox: -25%; GLP1R inv ag: inconclusive

Results for O=C(O)c1ccccc1NS(=O)(=O)c1cccc(C(F)(F)F)c1 ?
GLP1R ag: inconclusive; HEK293 tox: 4%; GLP1R inv ag: 0%

How did CC(C)(C)c1cc(OC(=O)C2CCCC2)ccc1O do in these assays?
GLP1R ag: -9%; HEK293 tox: 2%; GLP1R inv ag: 7%

Results for COc1cc(/C=C/c2ccc3cccc(O)c3n2)cc(OC)c1OC ?
GLP1R ag: 17%; HEK293 tox: inconclusive; GLP1R inv ag: inconclusive

Results for CCOC(=O)c1c(C)oc2ncnc(Nc3cccc(C(F)(F)F)c3)c12 ?
GLP1R ag: -2%; HEK293 tox: -18%; GLP1R inv ag: -21%

Results for Cc1ccc(-c2nnc(SCC(N)=O)nc2-c2ccc(C)cc2)cc1 ?
GLP1R ag: 2%; HEK293 tox: -8%; GLP1R inv ag: -30%

What do the screens show for `CCn1c2ccccc2c2cc(NC(=O)CN3CCCC3)ccc21`?
GLP1R ag: 7%; HEK293 tox: -20%; GLP1R inv ag: inconclusive

Results for Cc1ccc(-c2noc(CN(C(=O)CCN3C(=O)c4ccccc4C3=O)C(C)C)n2)cc1 ?
GLP1R ag: 0%; HEK293 tox: 2%; GLP1R inv ag: -6%

How did Cc1ccc(S(=O)(=O)N(CC(O)Cn2c3ccccc3c3ccccc32)c2cccc(C(=O)NCCO)c2)cc1 (stereo not given) do in these assays?
GLP1R ag: -1%; HEK293 tox: -22%; GLP1R inv ag: 13µM*

How did CCOC(=O)c1ccc(N(C(=O)c2ccco2)C(C(=O)NC2CCCC2)c2ccncc2)cc1 (stereo not given) do in these assays?
GLP1R ag: 1%; HEK293 tox: 7%; GLP1R inv ag: 50%

How did S=C(Nc1ccc(Cl)c(Cl)c1)NC1CCCCC1 do in these assays?
GLP1R ag: 6%; HEK293 tox: 13µM*; GLP1R inv ag: -16%

What do the screens show for `CC#CCC(C)[C@H](O)/C=C/C1[C@H](O)C[C@@H]2C/C(=C\CCCC(=O)O)C[C@H]12` (stereo not given in full)?
GLP1R ag: -4%
